Sampled rows, rich in hits. Any-hit rate of the full collection: about 1.2%.
Apoferritin bind: qHTS Assay for Identification of Novel General Anesthetics | Ferritin light chain (Equus caballus), P02791 | apoferritin/1-aminoanthracene competitive binding, fluorescence | Potency, µM (series often up to 77.5 µM), inactives show at the top dose activity change, negative = displacement, most hits filed as inhibitors | actives 0.074% (n = 350,000) | AID 485281, 2010; also: potency is read from the fitted curve at half-maximal effect; % is scaled to controls: 0 for no effect and ±100 for the full control effect; nearly all actives have a fitted effect of over 20% in size
Target sequence (P02791 2-175 limits assumed): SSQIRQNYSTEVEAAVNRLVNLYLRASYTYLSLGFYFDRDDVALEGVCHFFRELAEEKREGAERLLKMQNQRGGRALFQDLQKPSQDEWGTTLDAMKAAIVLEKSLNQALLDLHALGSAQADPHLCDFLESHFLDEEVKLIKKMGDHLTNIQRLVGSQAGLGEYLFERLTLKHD
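Read-out: endpoint 1-AMA fluorescence, excitation 380 nm and emission 535 nm, after compounds sit 10 min at room temperature with 10 uM horse-spleen apoferritin in 50% saturated 1-AMA/PBS. Values come from four-parameter Hill fits.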
TSHR antag: Antagonists of the Thyroid Stimulating Hormone Receptor: HTS campaign | actives 0.2% (n = 330,000) | TSHR-expressing cells, TSH-stimulated cAMP HTRF, 2 h; stronger effect = lower value | AID 504810, 2011 | activity change, negative = inhibition, % at 11.5 µM | Thyrotropin receptor (Homo sapiens), P16473;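 active = activity change below a set negative limit, meaning inhibition stronger than a set level, cut at about -70% in these data; inconclusive = activity change between two set negative limits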; also: % is scaled to controls: 0 for no effect and ±100 for the full control effect
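Competitive HTRF cAMP read-out (cryptate anti-cAMP antibody, cAMP-d2; 30 min, room temperature) in freshly harvested TSHR cells. Compounds added before TSH at EC80 (4nM final), followed by 2 hours' incubation at 37 deg C.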
BRCA1 expr up: qHTS Assay to Identify Small Molecule Activators of BRCA1 Expression; MCF7-BRCA1-FFLuc reporter, luminescence, 48 h; response scale: scaled: vehicle 0%, 10 µM genistein 100%; Potency, µM (titrated, usually from 46.1 µM), without a hit: at the top dose activation, most hits filed as activators; actives 1.1% (n = 380,000); AID 624202, 2012; also: potency is read from the fitted curve at half-maximal effect; nearly all actives have a fitted effect of over 80% in size
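Activators of BRCA1 expression were detected as increased firefly luciferase luminescence in engineered MCF7 cells after 48 h compound incubation. Signals were scaled to genistein 10 microM as full activation.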
ASM inhibitor: Inhibitors of Secretory Acid Sphingomyelinase (S-ASM): qHTS; actives 0.006% (n = 340,000); Potency, µM (doses to about 57.5 µM), for inactives: at the highest dose activity change, negative = inhibition, hits mostly inhibitors; placental ASM, HMU-PC fluorogenic substrate, 60 min; Sphingomyelin phosphodiesterase (Homo sapiens), P17405; AID 504937, 2011; also: potency is read from the fitted curve at half-maximal effect
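Steps: dispense placental human ASM, pin compound, wait 10 min at room temperature, add HMU-PC0 substrate at 9 uM final, incubate 60 min at 37 °C, add stop solution raising pH to 10, read fluorescence.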
TSG101-PTAP inh: qHTS Assay for Iinhibitors of HIV-1 Budding by Blocking the Interaction of PTAP/TSG101; Fluorescence polarization, FITC-PTAP peptide / Tsg101 binding; Potency, µM (doses to about 115 µM), for inactives: at the highest dose activity change, negative = inhibition, hits mostly inhibitors; 340,000 tested, under 10 active; active = well fitted inhibition curve with a large enough effect in the main read-out, with a control signal flat, not every such curve was filed as active; inconclusive = small, poorly fitted or top-dose-only effect, or effect the other way, or a change in a side signal; inactive = no such curve, though single readings can be large or run the other way; also: potency is read from the fitted curve at half-maximal effect; % of control where 0% means no effect
Target sequence (Q99816 whole entry, looked up): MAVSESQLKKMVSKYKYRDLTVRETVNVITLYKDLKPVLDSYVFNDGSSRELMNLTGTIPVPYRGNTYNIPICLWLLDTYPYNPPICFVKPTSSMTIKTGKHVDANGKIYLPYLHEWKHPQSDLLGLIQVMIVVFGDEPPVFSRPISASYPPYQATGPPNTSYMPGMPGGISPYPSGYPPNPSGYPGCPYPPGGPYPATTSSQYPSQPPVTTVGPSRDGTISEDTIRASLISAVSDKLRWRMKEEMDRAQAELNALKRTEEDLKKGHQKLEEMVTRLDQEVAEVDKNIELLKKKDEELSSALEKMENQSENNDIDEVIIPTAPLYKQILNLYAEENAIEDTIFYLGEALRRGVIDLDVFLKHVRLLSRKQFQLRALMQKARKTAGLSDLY
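Fluorescence anisotropy tracks displacement of a FITC-tagged PTAP peptide (50 nM) from the Tsg101 binding domain (10 uM), following a 20 min room-temperature incubation at pH 7.5.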
* = called active by the depositor; ? = inconclusive; · = not tested or not shown; [ ] = remark or other dose. Unless noted, calls follow the shape of the dose curve; as a rule, active = well fitted curve in the direction sought with a large enough effect; inconclusive = small, poorly fitted or top-dose-only effect, or another doubt; inactive = no such curve, though single readings can be large; an effect the other way counts as inactive or inconclusive.

SMILES | Apoferritin bind | TSHR antag | BRCA1 expr up | ASM inhibitor | TSG101-PTAP inh
CC(C)c1nnc(NC(=O)COc2ccccc2[N+](=O)[O-])s1 | -1% | -4 | 10µM* | 2% | 1%
C=CCSc1n[nH]c(-c2ccc(OCCCC)cc2)n1 | 10% | -16 | 7.9µM* | -11% | -11%
Nc1nc(SCc2ccccc2Cl)ns1 | ? | -46 | 6% | 1% | -4%
COCC(C)NC(=O)C1c2ccccc2Oc2ccccc21 (stereo not given) | -5% | -120* | -4% | 0% | -12%
Cn1cnc2cc(NCc3ccc(Cl)cc3)ccc21 | -6% | 0 | 5µM* | -1% | -6%
Oc1ccc(COC2CCN(Cc3ccccc3)C2)c2cccnc12 (stereo not given) | · | 3 | · | · | ·
O=C(Cc1ccc(F)cc1)Nc1nccs1 | -19% | -1 | 5% | 0% | -3%
COc1ccc(C(=O)c2ccc(OC)cc2O)c(O)c1 | ? | -4 | 10µM* | -2% | -1%
COc1ccc(OC(=O)Nc2ccccc2)cc1 | -17% | 1 | 65% | 1% | -4%
CCCCCCCCCCS(=O)(=O)N/N=C/c1ccc(O)cc1 | 16µM* | -23 | -16% | ? | 2%
C=CCc1cccc2cc(-c3nc4ccc(C)cc4[nH]3)c(=O)oc12 | 107% | · | 2µM* | · | ·
OC(Cc1ccc2ccccc2n1)c1c(Cl)cccc1Cl (stereo not given) | · | · | 33% | · | ·
O=C(Nc1ccc(N2CCCCCC2)cc1)c1ccccc1Cl | ? | -9 | ? | -3% | -2%
Cc1ccc(S(=O)(=O)N2CCN(c3nc(N(C)c4cc(Cl)ccc4O)nc4ccccc34)CC2)cc1 | · | · | 4% | · | ·
CCOc1ccc2nc(N3CCCC(C(=O)NCc4ccc(OC)cc4)C3)sc2c1 (stereo not given) | 33% | · | · | · | ·
O=C(COC(=O)COc1ccccc1[N+](=O)[O-])Nc1ccc2c(c1)OCO2 | · | -12 | -15% | -3% | -5%
O=C(c1ccco1)N1CCN(/C=C2\Nc3ccccc3C(=O)N2c2ccc(F)cc2)CC1 | · | · | 0% | · | ·
CCc1ccc2oc(-c3cc(NC(=O)COc4ccc(C)cc4)ccc3O)nc2c1 | · | · | -1% | · | ·
Fc1cccc(/C=N/Nc2ccccn2)c1 | 2% | 9 | 7.9µM* | -3% | 0%
O=C(c1cccs1)N1CCC(c2ccccc2)C1 (stereo not given) | -10% | -2 | 3.5µM* | 0% | -8%
Cc1cc(C)cc(OCC(=O)N2CCCCCC2)c1 | ? | -3 | -36% | 3% | ·
Cc1nn(-c2ccccc2)c(Cl)c1/C=N/NC(=O)c1ccccc1F | ? | -10 | 11µM* | -4% | -5%
COc1cc(C)ccc1OCCCOc1ccccc1Cl | -15% | -3 | 13µM* | -7% | -3%
COc1ccc(NC(=S)Nc2ncccc2C)cc1OC | -12% | -4 | 7.9µM* | 5% | -5%
COc1cc(/C=c2\[nH]c(=O)/c(=C/c3cc(OC)c(OC)c(OC)c3)[nH]c2=O)cc(OC)c1OC | · | · | 12% | · | ·
SMILES | Apoferritin bind | TSHR antag | BRCA1 expr up | ASM inhibitor | TSG101-PTAP inh
Cc1oc2cc3oc(=O)c(CCC(=O)NC4CC4)c(C)c3cc2c1C | -6% | -1 | 6.3µM* | 31% | 0%
Cc1cn(C2CC3OCC(NC(=O)C4CCCN4C(=O)OC(C)(C)C)C3O2)c(=O)[nH]c1=O (stereo not given) | 0% | · | · | · | ·
COc1ccc(C2CC2/C(=N/O)c2ccccc2)cc1 (stereo not given) | -10% | -4 | 11µM* | -3% | -1%
COc1ccccc1CNC(=O)c1cccc(-c2ccccc2OC)n1 | -18%[110 µM] | · | · | · | ·
Cc1ccc(NC(=O)c2ccc(OC(=O)C(C)Oc3ccc(Cl)cc3C)cc2)cc1 (stereo not given) | 7% | 12 | 5µM* | 2% | 0%
C=C(c1nc2ccccc2s1)C1Cc2cccc3c2N(CCC3)C1 (stereo not given) | · | · | -53% | · | ·
N#Cc1nc(COc2ccc(-c3ccccc3)cc2)oc1N1CCC(C(N)=O)CC1 | · | · | 26% | · | ·
Cc1cccc(C(=O)Nc2scc(-c3ccc(Br)cc3)c2C(=O)O)c1 | · | · | -12% | -1% | -2%
CCOC(=O)C1=NN(c2ccc(Cl)cc2)C(=O)C1 | -5% | -28 | 4µM* | 22% | -10%
Cc1ccc(C(=O)N/N=C\c2ccc(OC(=O)c3cccc(F)c3)cc2)cn1 | -6% | 4 | 2% | 3% | -2%
CC1CCC/C(=N\Nc2ccc(Cl)c(C(=O)O)c2)C1 (stereo not given) | 9% | 1 | 5µM* | 6% | 0%
COc1cc2c(NC3CCN(C)CC3)nc(N3CCCCC3)nc2cc1OCCCN(C)C | · | · | -69% | · | ·
COc1cc(NC(=O)c2cc3ccccc3cc2OC)ccc1NC(=O)c1cccs1 | 309% | -21 | -22% | -22% | -8%
CN(C(=O)c1ccno1)c1nnc(-c2ccccn2)s1 | -8% | 0 | 38% | 2% | -6%
COc1ccc(-c2nc3sc(CCNC(=O)c4cc(OC)c(OC)c(OC)c4)c(C)n3n2)cc1 | -2% | · | 7.9µM* | · | ·
COc1ccccc1NC(=O)Nc1ccc2c(c1)CCC2 | 0% | -14 | 2.8µM* | -7% | 1%
CCCCOc1ccc(CNC(=O)c2cnc3sc(N4CCOCC4)nn3c2=O)cc1 | 4.5µM* | · | · | · | ·
Cc1cc(/C=C2\SC(=S)NC2=O)c(C)n1C1CC1 | ? | 0 | 13µM* | -10% | -2%
O=C(Nc1ccc(NC(=O)c2ccco2)cc1)c1cnccn1 | -7% | 14 | 13µM* | -2% | -2%
O=C(Nc1ccc(Br)cc1)c1cnc[nH]1 | 3% | 0 | 13µM* | 4% | -6%
CC(=O)Nc1ccc(-c2nnc(SCc3ccccc3)n2C)cc1 | · | · | 25% | · | ·
O=C(OCc1ccccc1)N1CCC2CC1c1cc(-c3ccccc3)ccc12 (stereo not given) | · | · | 19% | -9% | 0%
CC(C)(C)C(=O)O/N=C(\N)c1ccc(-c2csnn2)cc1 | 2% | -15 | 0% | -3% | -3%
COc1cccc(-c2cnc(C(O)c3ccc(F)cc3)[nH]2)c1 (stereo not given) | · | · | 13µM* | · | ·

Bioassay records: PubChem, National Center for Advancing Translational Sciences (NCATS)
